# Reference: the supplement of paper PMC11417369
# In all, about 25,000 sequences were measured (“ln(normalized median fluorescence intensity)”: median about 6.7, highest 2% from about 10 on). For the sample, the highest values were picked, then their nearest neighbours and some sequences at random.
# System: PfHDP1 homeodomain (GST-tagged)
# Experiment: gcPBM binding intensity (ln(normalized median fluorescence intensity)); higher = stronger DNA binding
# How it was run: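 Using an Agilent 4 × 180k array, primer-extended double-stranded 36-bp intergenic genomic probes and negative controls were exposed for 1 h to GST-fused P. falciparum DNA-binding domains expressed in E. coli. Binding was carried out in 1× PBS with 1% milk, 0.2 mg/ml BSA, 0.5% salmon testes DNA and 0.03% Triton X-100, and protein was detected with Alexa488 anti-GST antibody and a 488 nm scan. Binding intensity is the highest Masliner-normalised natural-log median intensity across replicate spots of either probe orientation.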
row,Sequence,gcPBM binding intensity (ln)
1,AAAAATAAAATATATACATGCATATACATATTATAT [TGCATGCA_site668],6.31
2,TATTTAAAAATATATACACACATTTTATATTATTAT [CACACA_site781],6.32
3,GGTATAATAATATATAGTACACACAAAAATGGAAGT [XGTACX_site7058],7.5
4,TGTATAAATATATGCACACATATATATATTTATATA [CACACA_site3473],10
5,GTCGAGGATATATAAAGTACATATATATATATGATA [XGTACX_site1128],6.41
6,TATGTATGTATTAATGCGCACACAAAAAATAACAAT [CACACA_site8551],7.73
7,AAAAAAATATATATATATATATATATATTATATATG [GTGCAC_negctrl_site654],6.87
8,ATTATCCATGCATTTACACACACACCCAAAAAAATT [CACACA_site4101],7.67
9,TATATATATTTATGCACACAAAATATATTATATAAT [CACACA_site5955],10.4
10,TTATTTACTTATTGCACACATATAAAATATATTTAT [CACACA_site3101],10.7
11,GTTGCACAATGTTACACACACAATATATATCGTTAA [CACACA_site1275],9.41
12,CAATGCTTTATCAATACATGCATATATATAGAAATA [TGCATGCA_site857],6.46
13,GTATATTAATAAACATGTACACAATTTATTTATATT [XGTACX_site1012],6.6
14,AAGAAAATATAAAATGCACACTATAAATTGTATATA [CACACA_site7928],9.72
15,TATAAAAATATATGCACACAAATAAAAAATTATATA [CACACA_site3629],9.87
16,TATAATAATAATTATACATGCATGAATATTTATATG [TGCATGCA_site811],6.46
17,TTTTTTTTTTTTTAAACATGCAAAATATATAATTTT [TGCATGCA_site633],6.44
18,TATATTAACAAAATGGTGCAATAATTTCTATATTGT [GTGCAC_site9430],10.4
19,TTTTTCTTCTGCATTATGCACACTATAATTCGTTAA [CACACA_site2837],10.2
20,AAAAAATATACATATACACACATATGTATATATAAT [CACACA_site8676],6.34
21,AAAAATTAAATAAATTTACACACTAATAATTACATA [CACACA_site8260],6.3

row,Sequence,gcPBM binding intensity (ln)
1,AATATTCAATATAAAGTGCATTATTGTGGACCTAAT,8.94
2,GTATCAATAAAAAACAGTACATATATAATATATTTA [XGTACX_site1083],6.24
3,CTCTTGTCATTTTGCACACACACATGGATAGGTTAT [CACACA_site5655],10.8
4,AAGAGAAATATATATTGTACAATAATTTTATTTGGT [XGTACX_site7642],6.21
5,TATATATATATATGTGCACACATAATAAAAAAAAAA [CACACA_site3830],10.1
6,TGCATATTACTTTTTCACATAAAAATGATCCGATTA [GTGCAC_negctrl_site526],6.49
7,TAAATTAATACCTATGCACACATTTTTTTTTTTAAA [CACACA_site1238],8.59
8,ATGATATATTTAATAGTGCACTAATTAAAATTATTA [GTGCAC_site9418],10.8
9,AAAAAAAAAAAAAAATGTACATATTAAGTATAATTA [XGTACX_site4616],6.23
10,ATATTATTTTATGCTACACACATTTTCTCTTATAAA [CACACA_site943],7.25
11,ATTTATGTTATATATACACACACAAAAGAAAAAAAA [CACACA_site8977],6.89
12,AAAATATAAAATAATGCACACATAAACAAAAAATCA [CACACA_site8382],10.5
13,TTAAAATTCAAAAAAAAAAATCAGAATATCAGAAAA [CACACA_negctrl_site1361],5.92
14,TATAAATATAAATACACACACACATCAATACAGATA [CACACA_site5850],6.87
15,TATAAAAATAAGCACACACACAAATATATATTTATT [CACACA_site922],6.77
16,TTATATTTTTTAATTACACACAATTTTTATAAATAT [CACACA_site4148],6.66
17,TGTGTCAAATAATTAATGTCATATATATTTTGTATA [CACACA_negctrl_site1479],6.11
18,AATATAAAATAATGCACACATAAACAAAAAATCAAA [CACACA_site1371],10.4
19,TATTTTATATGAGGCACACAAATTTTAATTGTTATT [CACACA_site725],5.99
20,AATGTATATATGTAATGTACATATATAATGTATATA [XGTACX_site6510],6.6
21,TTATATATATATAATACACACATAATAATATATTTA [CACACA_site3038],6.67

row,Sequence,gcPBM binding intensity (ln)
1,CATATTTCTTTATTGGCACACATTTTTTCAATTATA [CACACA_site1618],6.87
2,AAAAAATATATTTGCACACTCAAAAAAAAAAAAAAA [CACACA_site859],10.3
3,AAACATTAAAATAACTCACACATTTTTCTAGTCTTC [CACACA_site4612],6.19
4,TCTTATTAAAATATTTATATAGGTAATCACAATATT [GTGCAC_negctrl_site568],6.37
5,TCATTAAATGTTTAGGTGCATACTTTAATTTTTAAT [GTGCAC_site9906],9.31
6,TTTAATTATTAGTGTGCACACAACTATGAGTTTTTA [CACACA_site8997],10.8
7,AATCATAAACATTATGCACACAAAAATAAAAAAAAA [CACACA_site8289],8.58
8,TACGTAAATTCTAATACACACTATAGGATATTCTGC [CACACA_site7248],6.41
9,TTTTTATGTGTATATTATTACATTTACATCTTTAAC [CACACA_negctrl_site1676],6.64
10,TATAATAATACTTATTGTACTATTAGTTTAATTCAT [XGTACX_site6638],6.15
11,TATATATATATATGTGCACACCAATTGTATGTAATA [CACACA_site3888],10.5
12,TTTACATTTATGTGCACACATTCCATTTGAAAGTAA [CACACA_site1953],10.9
13,ATTATGCACGGACACACACACACACCCCTAAAAAAT [CACACA_site5426],10.5
14,TTATATTAATTTTGTTGTACTATTTGTGCATTAAAT [XGTACX_site4790],10.8
15,ACCCAATTTTTTAGTACACACATATAAATATATAAA [CACACA_site4944],6.86
16,CATACATACATACATACACACACATATATATATATA [CACACA_site8593],9.27
17,ATGTTGCACAATGTTACACACACAATATATATCGTT [CACACA_site4833],10.7
18,ACATACAAGAATTAAACACACACAAAATATAAATTC [CACACA_site8985],6.8
19,TAGTTTTTATATAGCACACATATTGTGATTATGTAT [CACACA_site1196],6.83
20,ATATAAATATATTGCACACACAATTATTATTATTAT [CACACA_site7147],10.7
